The text below walks through data of PubChem BioAssay AID1851 (National Center for Advancing Translational Sciences (NCATS), 2009).

Structures are written as SMILES. Hit rate of the full screen: of about 16,000 compounds, about 5,700 (36%) were called active. About 24% were inconclusive and are not listed. The list shows a part of the results. A number with no mark means an inactive call. Calls follow the shape of the dose curve; as a rule, active = well fitted curve in the direction sought with a large enough effect; inconclusive = small, poorly fitted or top-dose-only effect, or effect the other way; inactive = no such curve, though single readings can be large or run the other way.
% is scaled to controls: 0 for no effect and ±100 for the full control effect.

In the test the target is Cytochrome P450 1A2 (Homo sapiens) (UniProt P05177). The test can be described thus: Cytochrome panel assay with activity outcomes. The settings on record: recombinant CYP, pro-luciferin dealkylation, luminescence, p450-cyp1a2; series mostly up to 57.1 µM; activity, negative = inhibition: at the top concentration.
Sequence of Cytochrome P450 1A2 (Homo sapiens) (P05177 whole entry, looked up): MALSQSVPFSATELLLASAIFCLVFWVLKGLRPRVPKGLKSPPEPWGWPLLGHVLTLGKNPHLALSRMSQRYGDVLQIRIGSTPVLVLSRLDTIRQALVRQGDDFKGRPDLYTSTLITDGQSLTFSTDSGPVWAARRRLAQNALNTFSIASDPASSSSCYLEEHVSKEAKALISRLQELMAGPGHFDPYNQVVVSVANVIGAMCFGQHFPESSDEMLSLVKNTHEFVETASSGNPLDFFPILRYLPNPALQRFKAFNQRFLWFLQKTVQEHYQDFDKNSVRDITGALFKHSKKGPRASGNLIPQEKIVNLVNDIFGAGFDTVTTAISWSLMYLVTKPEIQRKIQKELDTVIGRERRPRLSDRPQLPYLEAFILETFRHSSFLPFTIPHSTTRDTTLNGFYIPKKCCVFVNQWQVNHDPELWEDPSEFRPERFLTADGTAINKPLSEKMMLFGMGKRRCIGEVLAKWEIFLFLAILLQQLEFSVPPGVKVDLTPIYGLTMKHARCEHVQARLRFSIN
For `C[C@H]1/C=C\CC(=O)OC[C@H](C)C(=O)N2CCC[C@@H]2C(=O)OC1`, the activity, negative = inhibition was 7.07% [at 11.4 µM].

On to `CCc1c(C)sc(NC(=O)OC)c1C(N)=O`, for which the AC50 was 8.91 µM (active).

As to `N[C@@H](C(=O)O)c1ccc(C(=O)O)cc1`, the “activity, negative = inhibition” value was 3.94%.

As to `Nc1ccc(Sc2cnn(-c3ccccc3)c(=O)c2Cl)cc1`, the AC50 is 5.01 µM (active).

As to `O=C(c1csnn1)N1CCC2(CC1)CN(c1ccccn1)C2`, the “activity, negative = inhibition” value is -12%.

Regarding `O=C(Nc1nc2ccc(F)cc2s1)C1CCCO1` (configuration not stated), the AC50 was 4.47 µM (active).

On to `CC1(C)CC(=O)C(CCC(=O)c2ccccc2)C(C)(C)N1` (configuration not stated), for which the “activity, negative = inhibition” value is -7.19%.

Take `Cn1c(=O)c2[nH]c(CS(=O)(=O)Cc3nc4c([nH]3)c(=O)n(C)c(=O)n4C)nc2n(C)c1=O`: the activity, negative = inhibition was -21.1% [at 2.29 µM].

In the case of `c1ccc(CNc2ccnc(-c3ccc4c(c3)OCO4)n2)cc1`, the AC50 is 0.398 µM (active).

On to `CC(=O)OC1CCC(OC(C)=O)c2c1n([O-])c(C)c(C)[n+]2=O` (configuration not stated), for which the “activity, negative = inhibition” value was -11.4%.

As to `O=c1c2ccccc2c(-c2ccccc2)nn1-c1ccc(Cl)c(Cl)c1`, the AC50 was 0.126 µM (active).

Turning to `COc1ccc(-c2nsc3c(N4CCCCC4)ncnc23)cc1`, the AC50 was 2.82 µM (active).

`Cc1cccc(N(CC(=O)NC2CCCC2)C(=O)c2cc3cc4cccc(C)c4nc3s2)c1C`: the “activity, negative = inhibition” value is -18.2%.

As for `O=S(=O)(c1ccccc1)N1CCC2(CCCN(Cc3nccs3)C2)CC1`, the “activity, negative = inhibition” value is 13.2%.

For `CC(=O)Nc1cccc(C(=O)OCc2ccc(C(=O)Oc3ccc(Cl)cc3)cc2)c1`, the “activity, negative = inhibition” value is -6.94%.

Regarding `COCC(=O)N1CCC2(CC1)CN(Cc1ccccc1OC)C2`, the AC50 entry is “inactive”.

Take `O=C(CNC(=O)/C(=C\c1ccccc1)NC(=O)c1ccc(Br)cc1)OCc1ccccc1`: the AC50 result was “inactive”.

`COC(=O)c1cccc(NC(=O)CCCOc2ccccc2)c1`: the AC50 was 0.891 µM (active).

Consider `Cc1ccc(-c2nnc(-c3ccc(NC(=O)c4cccs4)cc3)o2)cc1`, for which the “activity, negative = inhibition” value was -23.1%.

As to `CCn1c(C)nc2cc(S(=O)(=O)C(F)F)ccc21`, the AC50 is 5.01 µM (active).

`CC(C)(C)NC(=O)CSC(=Nc1ccc(F)cc1)NC#N`: the half-maximal activity concentration (AC50) is 2.51 µM (active).

With `CCn1c(SCC(=O)NC2CCCc3ccccc32)nnc1-c1cccs1` (configuration not stated), the “activity, negative = inhibition” value is -21.7%.

For `C[C@@H]1NC(=O)C/C=C\[C@@H](C)[C@@H]2C=C[C@H](O)[C@@H](COC(=O)[C@H](C)NC(=O)C/C=C\[C@@H](C)[C@@H]3C=C[C@H](O)[C@@H](COC1=O)O3)O2`, the activity, negative = inhibition was -3.28% [at 11.4 µM].

In the case of `C/C(CCN1CCc2nc(-c3ccccc3)c(-c3ccccc3)cc2C1)=N\OC[C@@H](O)[C@@H]1O[C@@H]2OC(C)(C)O[C@@H]2[C@H]1O`, the activity, negative = inhibition was -5.51% [at 11.4 µM].

Take `O=C(c1ccccc1)c1ccc2nc(-c3ccc(NC(=O)c4ccccc4Br)cc3)[nH]c2c1`: the half-maximal activity concentration (AC50) is 8.91 µM (active).

Regarding `Cc1cccc(OCCCC(=O)Nc2ccccc2C(F)(F)F)c1`, the AC50 is 11.2 µM (active).

Take `CCN(CC(=O)O)CC(=O)O`: the activity, negative = inhibition was -5.21% [at 11.4 µM].

In the case of `COc1ccc(CNC(=O)/C=C/c2ccc(OCCCF)cc2)cc1`, the “activity, negative = inhibition” value is -5.44%.

As to `COc1cc(C)cc(OC)c1/C=C\C(=O)O`, the activity, negative = inhibition is -6.92% [at 11.4 µM].

Turning to `CN(C)C(=O)N1CCCC(C(=O)NCCc2ccccc2)C1` (configuration not stated), the “activity, negative = inhibition” value was 8.15%.

With `N#Cc1cccc(-c2cncnc2NCc2ccccc2)c1`, the AC50 is 5.01 µM (active).

`NC1(C(=O)O)C[C@H](C(=O)O)[C@H](C(=O)O)C1` (some centres not stated): the “activity, negative = inhibition” value is -16.8%.

Take `CC[C@@]12CCCN3CCc4c(n(c5ccccc45)C(=O)C1)[C@H]32`: the activity, negative = inhibition is -9.85% [at 2.29 µM].

With `CCCCNc1cc(=O)oc2ccccc12`, the AC50 is 0.708 µM (active).

On to `CN(CCc1ccccn1)c1ccc2c(c1)Cc1ccccc1-2`, for which the AC50 is 0.631 µM (active).

In the case of `Cc1ccc(S(=O)(=O)N(CCCN2CCCC2=O)Cc2cc3c(C)ccc(C)c3[nH]c2=O)cc1`, the “activity, negative = inhibition” value is -21%.

With `CNc1cc(NS(=O)(=O)c2ccc(N)cc2)nc(NC)n1`, the “activity, negative = inhibition” value was -10.1%.

With `CCOC(=O)C1=C2SCC(=O)N2C(N)=C(C#N)C1`, the concentration at half-maximal activity (AC50) is 1.26 µM (active).

For the molecule `CN(Cc1ccco1)c1ncnc2ccc(-c3ccccc3Cl)cc12`, the AC50 was 2 µM (active).

Consider `COCCn1c(=O)c(-c2ccc(F)cc2)nc2cnc(N3CCOCC3)nc21`, for which the AC50 was 5.01 µM (active).

As to `CCCCNC(=S)NNC(=O)c1sccc1C`, the AC50 was 14.1 µM (active).

For `C/C=C\C1=C(CO)[C@H](O)[C@H]2O[C@H]2[C@H]1O`, the activity, negative = inhibition is -3.7% [at 11.4 µM].

In the case of `CC(C)NC(=O)N1CCN(c2ccncc2S(=O)(=O)N2CCOCC2)CC1`, the “activity, negative = inhibition” value was -4.14%.

Take `CN1CCN(c2ccc([N+](=O)[O-])cc2S(=O)(=O)N2CCOCC2)CC1`: the “activity, negative = inhibition” value is 6.31%.

On to `COC(=O)N1CCC[C@@]2(CCN(C(=O)Nc3cccc(C#N)c3)C2)C1`, for which the “activity, negative = inhibition” value is -19.3%.

Take `C[C@H](CN(C)C)C(O)(c1ccccc1)c1ccccc1`: the activity, negative = inhibition was 5.76% [at 11.4 µM].

Regarding `O=[N+]([O-])C1=CC=C2C(=NC3(CCCCC3)N2O)C1=NC1CCCCC1`, the half-maximal activity concentration (AC50) was 10 µM (active).
